Measurements: PubChem BioAssay (NCATS)
Records with an inconclusive call do not appear. Calls of active or inactive are those of the source. Calls follow the shape of the dose curve; as a rule, active = well fitted inhibition curve with a large enough effect in the repeat runs; inconclusive = weak or mixed curves; inactive = no such curve, though single readings can be large or run the other way.

molecular target: Cytochrome P450 2C9 (Homo sapiens) (UniProt P11712); assay: Cytochrome P450 family 2 subfamily C member 9 (CYP2C9) small molecule antagonists: luciferase biochemical (cell-free) qHTS assay (AID 1645842); conditions: P450-Glo CYP2C9 enzyme assay, luciferin luminescence; series mostly up to 57.4 µM; activity change, negative = inhibition: at the top concentration; also: nearly all actives have a fitted effect of over 55% in size
Experimental: National Center for Advancing Translational Sciences [NCATS] Assay Overview: Cytochrome P450 (CYP) enzymes are membrane-bound hemeproteins that play a key role in metabolism of drugs and xenobiotics. Assaying the effect of chemicals on CYP isozymes is useful to minimize the adverse drug reactions and toxicities in drug development process. Chemical compounds were tested for their effect on CYP enzyme activities by using P450-Glo (TM) screening systems (Promega Corporation, Madison, WI). These systems provide a luminescent method containing proluciferin substrates and are converted to luciferin products by CYP isozymes. The luciferin products formed are detected with a luciferin detection reagent, and the amount of light produced is proportional to CYP activity. P450-Glo (TM) CYP2C9 screening system (Catalog. No. V9790) was used to detect the compounds that interfere in CYP2C9 activity.
Assay Protocol Summary: Two ul of enzyme-substrate mix supplemented with 0.4% Bovine Serum Albumin was dispensed into medium binding white/solid 1536-well plates (Greiner Bio-One North America Inc., Monroe, NC) using a Flying Reagent Dispenser (FRD, Aurora Discovery, San Diego, CA). […] The assay plates were incubated at room temperature for 10 min. Then 2 ul of NADPH regeneration solution was added to each well of the assay plates using an FRD and incubated at 37C for 1 h. The reaction was stopped by adding 4 ul of detection reagent using an FRD and after 20 min incubation at room temperature, the luminescence signal was measured using a ViewLux plate reader (Perkin Elmer, Shelton, CT). Data were expressed as relative luminescence units.
% is scaled to controls: 0 for no effect and ±100 for the full control effect; potency is read from the fitted curve at half-maximal effect.

Cytochrome P450 2C9 (Homo sapiens), sequence (P11712 whole entry, looked up): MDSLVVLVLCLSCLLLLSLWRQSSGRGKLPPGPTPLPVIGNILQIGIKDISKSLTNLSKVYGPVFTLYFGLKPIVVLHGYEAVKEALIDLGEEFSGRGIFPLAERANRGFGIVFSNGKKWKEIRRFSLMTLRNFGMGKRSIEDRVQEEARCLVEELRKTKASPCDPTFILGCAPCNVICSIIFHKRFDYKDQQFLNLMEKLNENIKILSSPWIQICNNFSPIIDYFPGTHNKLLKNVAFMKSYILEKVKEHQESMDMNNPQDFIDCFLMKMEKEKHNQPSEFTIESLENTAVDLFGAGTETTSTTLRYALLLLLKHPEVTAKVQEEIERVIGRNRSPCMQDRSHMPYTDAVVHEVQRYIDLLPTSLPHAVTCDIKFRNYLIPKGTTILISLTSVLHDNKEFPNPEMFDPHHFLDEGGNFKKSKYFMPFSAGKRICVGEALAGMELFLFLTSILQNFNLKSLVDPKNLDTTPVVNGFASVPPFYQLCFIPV

SMILES	activity change, negative = inhibition	Potency
CC(=O)OCC[N+](C)(C)C	0.276% (inactive)	
O=C(O)[C@H](O)[C@@H](O)[C@H](O[C@@H]1O[C@H](CO)[C@H](O)[C@H](O)[C@H]1O)[C@H](O)CO	7.2% (inactive)	
CCO[C@H](Cc1ccc(OCCc2ccc(OS(C)(=O)=O)cc2)cc1)C(=O)O	8.8% (inactive)	
C1=CC2C3C=CC(C3)C2C1 (stereo not given)	2.12% [at 115 µM] (inactive)	
CC(=O)N(CC(O)CO)c1c(I)c(C(=O)NCCO)c(I)c(C(=O)NCC(O)CO)c1I (stereo not given)	15.5% (inactive)	
CCOC(=O)c1ccc(NC(=O)CN2CCCCC2)cc1	1.75% (inactive)	
CC(C)C(=O)Nc1cccc(C(F)(F)F)c1	4.62% (inactive)	
COC(=O)C1=C(C)NC(C)=C(C(=O)OCCc2ccc(N3CCN(C(c4ccccc4)c4ccccc4)CC3)cc2)C1c1cccc([N+](=O)[O-])c1 (stereo not given)		550 nM (active)
C[C@]12CCC(=O)C=C1CC[C@@H]1[C@@H]2[C@@H](O)C[C@@]2(C)[C@H]1CC[C@]2(O)C(=O)COC(=O)CCC(=O)O	-0.782% (inactive)	
Cc1ncc(CO)c(CO)c1O	7.59% (inactive)	
COc1cc2nc(Cl)nc(N)c2cc1OC	1.12% (inactive)	
C[C@H]1C[C@H](O)c2ccsc2S1(=O)=O	22.7% (inactive)	
Cc1oc(=O)oc1COC(=O)[C@@H]1N2C(=O)[C@@H](NC(=O)[C@H](N)c3ccccc3)[C@H]2SC1(C)C	-23.9% (inactive)	
CCOC(=O)NNc1nncc2ccccc12	5.88% (inactive)	
COC(=O)c1c(Cl)c(Cl)c(C(=O)OC)c(Cl)c1Cl	0.302% [at 115 µM] (inactive)	
CO/N=C(\C(=O)O)c1csc(NC(=O)CCl)n1	5.44% (inactive)	
CC(=O)Oc1ccc(C2(c3ccc(OC(C)=O)cc3)Oc3ccccc3NC2=O)cc1		1740 nM (active)
O=C(OCC1(COC(=O)c2cccnc2)CCCC(COC(=O)c2cccnc2)(COC(=O)c2cccnc2)C1O)c1cccnc1		2450 nM (active)
Cn1cc(S(C)=O)c(=O)c2ccc(F)cc21 (stereo not given)	25.8% (inactive)	
O=C1CC(c2ccc(Cl)cc2)CC(=O)N1	13.7% (inactive)	

SMILES	activity change, negative = inhibition	Potency
Cc1onc(-c2ccccc2)c1C(=O)Cl	0.957% (inactive)	
COCCc1ccc(OCC2CO2)cc1 (stereo not given)	2.05% (inactive)	
Cc1nc([N+](=O)[O-])cn1-c1ccc([N+](=O)[O-])cc1	1.59% (inactive)	
O=C(CS(=O)Cc1ccco1)NC/C=C\COc1cc(CN2CCCCC2)ccn1 (stereo not given)	10.1% (inactive)	
O=C(NO)c1ccccc1	5.61% [at 115 µM] (inactive)	
CCN1C(=O)c2ccccc2C1Nc1ccc(OCCN2CCCCC2)cc1 (stereo not given)	6.75% (inactive)	
C[C@H]1NCc2cc(-c3ccc4c(=O)c(C(=O)O)cn(C5CC5)c4c3OC(F)F)ccc21	13% [at 23.9 µM] (inactive)	
CCC(=O)O[C@H]1[C@H](O[C@@H]2[C@@H](C)[C@H](O[C@H]3C[C@@](C)(OC)[C@@H](O)[C@H](C)O3)[C@@H](C)C(=O)O[C@H](CC)[C@@](C)(O)[C@H](O)[C@@H](C)C(=O)[C@H](C)C[C@@]2(C)O)O[C@H](C)C[C@@H]1N(C)C	13.8% (inactive)	
CCCc1ncc(C(=O)O)s1	7.94% (inactive)	
N#CC1(c2ccc(F)cc2)CCC(=O)CC1	7.58% (inactive)	
OC1(c2ccccc2)CCNCC1	-18.5% (inactive)	
COc1ccc(-n2nc(CCC(=O)N(C)O)cc2-c2ccc(Cl)cc2)cc1		2750 nM (active)
C/C=C(/C(=C/C)c1ccc(OC(C)=O)cc1)c1ccc(OC(C)=O)cc1		17400 nM (active)
CC(C)(C)CC(=O)OCC(=O)[C@@]1(O)CC[C@H]2[C@@H]3CCC4=CC(=O)C=C[C@]4(C)[C@H]3[C@@H](O)C[C@@]21C		11000 nM (active)
COC(=O)c1ccc(NC(C)=O)cc1OC	7.39% (inactive)	
COc1ccc(OC(=O)N(CC(=O)O)Cc2ccc(OCCc3nc(-c4ccccc4)oc3C)cc2)cc1		17400 nM (active)
Nc1nc(=O)n([C@@H]2O[C@H](CO)[C@@H](O)[C@@H]2F)cc1I	11.2% (inactive)	
O=C(O)c1ccccc1Nc1cc(Cl)ccc1C(=O)O	9.02% [at 23.9 µM] (inactive)	
CCCCCC[C@@H](CCC)C(=O)O	-5.76% (inactive)	
Nc1ncnc2nc[nH]c12	11.7% (inactive)	
